Test [1] can be described thus: ATG_XTT_Cytotoxicity: Cytotoxicity Assessment in the Attagene TRANS-FACTORIAL HepG2 Assay (AID 2283584; active means hit-call score of the fitted dose curve at least 0.9, where 1 is the maximum;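 on AC50: cells exposed to compound for 24 h before reading; active means loss of viability signal versus DMSO baseline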). The method, boiled down: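 Viability endpoint from XTT after 24 h chemical exposure of reporter-transfected human HepG2 liver cells; signal loss fitted relative to DMSO negative control.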
Read-out in test [2]: Signal transducer and activator of transcription 3 (Homo sapiens) (UniProt P40763)
The test is described as follows: LTEA_HepaRG_STAT3: Life Technologies and Expression Analysis (LTEA) Assay for Signal transducer and activator of transcription (STAT3) using HepaRG (AID 2283529). The note with it: mRNA level, 48 h; actives raise or lower the signal. The method, boiled down:
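Differentiated HepaRG cells, serum-free induction medium, dosed 48 h in duplicate, 8 half-log concentrations from 100 uM in 0.5% DMSO. STAT3 mRNA by qRT-PCR, normalised to ACTB, GAPDH, POLR2A; bidirectional fit versus DMSO.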

Read-out in test [3]: solute carrier (SLCO1B1), SLCO1B1 (gene 10599)
Kind of test: LTEA_HepaRG_SLCO1B1: Life Technologies and Expression Analysis (LTEA) Assay for solute carrier (SLCO1B1) using HepaRG (AID 2283530). The conditions noted are these: mRNA level, 48 h; actives raise or lower the signal. The method, boiled down: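 SLCO1B1 transcript levels were quantified by TaqMan qRT-PCR using three housekeeping genes for normalization. This followed 48 h chemical exposure (100 uM top, half-log, 8 points, 0.5% DMSO) of HepaRG liver cells, with gain or loss fitted relative to DMSO.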

Read-out in test [4]: sulfotransferase 2A1 (SULT2A1), SULT2A1 (gene 6822)
Kind of test: LTEA_HepaRG_SULT2A1: Life Technologies and Expression Analysis (LTEA) Assay for sulfotransferase 2A1 (SULT2A1) using HepaRG (AID 2283531). The conditions noted are these: mRNA level, 48 h; actives raise or lower the signal. A digest of the protocol:
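Expression change of SULT2A1, by qRT-PCR with three housekeeping-gene normalization, was scored bidirectionally versus DMSO. Cells: differentiated HepaRG, dosed in duplicate for 48 h across 8 points, highest 100 µM, half-log dilution, 0.5% DMSO.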

Read-out in test [5]: Transforming Growth Factor (TGFA), TGFA (gene 7039)
The test is described as follows: LTEA_HepaRG_TGFA: Life Technologies and Expression Analysis (LTEA) Assay for Transforming Growth Factor (TGFA) using HepaRG (AID 2283532). The conditions noted are these: mRNA level, 48 h; actives raise or lower the signal. A digest of the protocol: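 Differentiated HepaRG cells exposed 48 hours in serum-free induction medium, 0.5% DMSO vehicle, 8-point half-log series from 100 uM, in duplicate. TGFA mRNA by TaqMan qRT-PCR, normalised to ACTB, GAPDH, POLR2A; bidirectional fit versus DMSO.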

Read-out in test [6]: Transforming Growth Factor (TGFB1), TGFB1 (gene 7040)
The test is described as follows: LTEA_HepaRG_TGFB1: Life Technologies and Expression Analysis (LTEA) Assay for Transforming Growth Factor (TGFB1) Transporter using HepaRG (AID 2283533). The conditions noted are these: mRNA level, 48 h; actives raise or lower the signal. The method, boiled down:
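TGFB1 transcript measured by qRT-PCR with normalisation to three housekeeping genes (ACTB, GAPDH, POLR2A); human HepaRG line treated in duplicate for 48 hr with an 8-point series topping at 100 uM, 0.5% DMSO vehicle, bidirectionally fitted.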

Read-out in test [7]: TIMP1, TIMP1 (gene 7076)
Kind of test: LTEA_HepaRG_TIMP1: Life Technologies and Expression Analysis (LTEA) Assay for TIMP1 using HepaRG (AID 2283534). The conditions noted are these: mRNA level, 48 h; actives raise or lower the signal. The method, boiled down:
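Bidirectional change in TIMP1 transcript versus 0.5% DMSO, measured by TaqMan qRT-PCR with three housekeeping genes for normalization. HepaRG human liver cells dosed 48 h in duplicate, top concentration 100 uM with half-log dilutions.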

Read-out in test [8]: Tumor necrosis factor receptor 1 (TNFRSF1A), TNFRSF1A (gene 7132)
Kind of test: LTEA_HepaRG_TNFRSF1A: Life Technologies and Expression Analysis (LTEA) Assay for Tumor necrosis factor receptor 1 (TNFRSF1A) using HepaRG (AID 2283535). The note with it: mRNA level, 48 h; actives raise or lower the signal. A digest of the protocol:
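mRNA measured by qRT-PCR (TaqMan, Fluidigm arrays) against ACTB/GAPDH/POLR2A housekeepers after 48 h chemical exposure of HepaRG cells. Top concentration 100 uM, half-log 8-point series, duplicates; vehicle 0.5% DMSO, both fit directions.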

Read-out in test [9]: Thyroid Hormone Responsive (THRSP), THRSP (gene 7069)
The test is described as follows: LTEA_HepaRG_THRSP: Life Technologies and Expression Analysis (LTEA) Assay for Thyroid Hormone Responsive (THRSP) using HepaRG (AID 2283536). The note with it: mRNA level, 48 h; actives raise or lower the signal. The method, boiled down: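 Differentiated HepaRG cells treated 48 h in serum-free induction medium with 8 half-log concentrations up to 100 uM (0.5% DMSO), duplicates. THRSP mRNA by TaqMan qRT-PCR normalised to ACTB, GAPDH, POLR2A; bidirectional fit versus DMSO.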

Read-out in test [10]: UDP glucuronosyltransferase (UGT1A1), UGT1A1 (gene 54658)
Kind of test: LTEA_HepaRG_UGT1A1: Life Technologies and Expression Analysis (LTEA) Assay for UDP glucuronosyltransferase (UGT1A1) using HepaRG (AID 2283538). The conditions noted are these: mRNA level, 48 h; actives raise or lower the signal. The method, boiled down:
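HepaRG cells, 0.5% DMSO vehicle, 48 h exposure in serum-free induction medium to 8-point half-log series topping at 100 uM, in duplicate. UGT1A1 mRNA by Fluidigm qRT-PCR, normalized to ACTB/GAPDH/POLR2A; bidirectional fit versus DMSO.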

Read-out in test [11]: UDP glucuronosyltransferase (UGT1A6), UGT1A6 (gene 54578)
The test is described as follows: LTEA_HepaRG_UGT1A6: Life Technologies and Expression Analysis (LTEA) Assay for UDP glucuronosyltransferase (UGT1A6) using HepaRG (AID 2283539). The note with it: mRNA level, 48 h; actives raise or lower the signal. A digest of the protocol:
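Expression was quantified by TaqMan qRT-PCR on Fluidigm arrays with ACTB/GAPDH/POLR2A normalization and bidirectional fitting against 0.5% DMSO. HepaRG cells (~100,000/well) were treated in duplicate for 48 h at eight half-log concentrations up to 100 uM in serum-free induction medium.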

Read-out in test [12]: X-box binding protein 1 (XBP1), XBP1 (gene 7494)
The test is described as follows: LTEA_HepaRG_XBP1: Life Technologies and Expression Analysis (LTEA) Assay for X-box binding protein 1 (XBP1) using HepaRG (AID 2283540). The conditions noted are these: mRNA level, 48 h; actives raise or lower the signal. A digest of the protocol: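 XBP1 transcript by qRT-PCR (housekeeping-normalized: ACTB, GAPDH, POLR2A) after 48 h chemical treatment of HepaRG cells, 8-point half-log series topping at 100 uM, vehicle 0.5% DMSO. Gain and loss of signal fitted relative to DMSO.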

Test [13] can be described thus: LTEA_HepaRG_LDH_cytotoxicity: Cytotoxicity Assessment in the Life Technologies and Expression Analysis (LTEA) Assay (AID 2283563; active means hit-call score of the fitted dose curve at least 0.9, where 1 is the maximum;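 on AC50: LDH activity released into spent culture medium as a marker of cell death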). A digest of the protocol:
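LDH release into culture medium read after 48 h chemical treatment of HepaRG cells. Duplicate wells, eight-point half-log series topping at 100 uM, 0.5% DMSO vehicle and baseline.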

Test [14] in a line: TOX21_p53_BLA_p3_viability: Viability Assessment in the Tox21 HCT-116 p53 Agonism Beta-lactamase Assay, Phase 3 (AID 2283593; active means hit-call score of the fitted dose curve at least 0.9, where 1 is the maximum;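 further: cells exposed to compound for 16 h before reading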). The method, boiled down:
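HCT116 cells, 4000/well, dosed 5 h after plating by pin transfer (217-fold dilution from DMSO stock) and incubated 16 h at 37C, 5% CO2. Viability read as ATP luminescence with CellTiter-Glo after 30 min at room temperature.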

Test [15] is described as follows: TOX21_p53_BLA_p4_viability: Viability Assessment in the Tox21 HCT-116 p53 Agonism Beta-lactamase Assay, Phase 4 (AID 2283597; active means hit-call score of the fitted dose curve at least 0.9, where 1 is the maximum;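 further: hits lower the luminescence signal meaning cytotoxicity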). A digest of the protocol: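 Following a 16 h exposure at 37C, the treated HCT116 wells were first read for the FRET ratio. They were then lysed with CellTiter-Glo, and ATP luminescence was recorded after 30 min at room temperature.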
Read-out in test [16]: Cellular tumor antigen p53 (Homo sapiens) (UniProt P04637)
Kind of test: LTEA_HepaRG_TP53: Life Technologies and Expression Analysis (LTEA) Assay for Tumor Protein P53 (TP53) using HepaRG (AID 2283537). The conditions noted are these: mRNA level, 48 h; actives raise or lower the signal. The method, boiled down:
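Read-out is TP53 transcript level by microfluidic qRT-PCR, normalised to three housekeeping genes and fitted bidirectionally against DMSO. Human HepaRG cells received compounds for 48 h, highest concentration 100 uM.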

Test [17] can be described thus: TOX21_p53_BLA_p2_viability: Viability Assessment in the Tox21 HCT-116 p53 Agonism Beta-lactamase Assay, Phase 2 (AID 2283591; active means hit-call score of the fitted dose curve at least 0.9, where 1 is the maximum;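 further: compound exposure lasted 16 h at 37 °C; actives lower the ATP signal meaning cytotoxicity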). The method, boiled down: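 HCT116 p53-bla cells, 4000/well, dosed after 5 h plating (217-fold dilution of DMSO stocks) and incubated 16 h at 37C. Viability taken as cellular ATP by CellTiter-Glo luminescence after 30 min RT; signal loss marks cytotoxicity.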

Test [18] concerns the target Cellular tumor antigen p53 (Homo sapiens) (UniProt P04637). Kind of test: TOX21_p53_BLA_p2_ratio: Tox21 HCT-116 p53 Agonism Beta-lactamase Assay, Ratio, Phase 2 (AID 2283592; active means hit-call score of the fitted dose curve at least 0.9, where 1 is the maximum). A digest of the protocol: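 Gain-of-signal p53 agonism was scored from the beta-lactamase FRET ratio (460/530 nm, 405 nm excitation) in HCT116 cells treated 16 h at 37C, 5% CO2, with DMSO serving as negative control and baseline.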

For test [19] the target is unchanged. Kind of test: TOX21_p53_BLA_p3_ratio: Tox21 HCT-116 p53 Agonism Beta-lactamase Assay, Ratio, Phase 3 (AID 2283596; active means hit-call score of the fitted dose curve at least 0.9, where 1 is the maximum). The method, boiled down:
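HCT116 p53-bla cells (4000/well) given compound in DMSO (217-fold dilution) after 5 h, incubated 16 h at 37C. CCF4-AM substrate 2 h at room temperature; 460/530 nm emission ratio, gain fitted against DMSO.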

Test [20] shares this target. Kind of test: TOX21_p53_BLA_p5_ratio: Tox21 HCT-116 p53 Agonism Beta-lactamase Assay, Ratio, Phase 5 (AID 2283599; active means hit-call score of the fitted dose curve at least 0.9, where 1 is the maximum). A digest of the protocol:
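HCT-116 p53-bla cells (4000/well) plated 5 h, dosed with compound (217-fold DMSO dilution) for 16 h at 37 C; CCF4-AM substrate 2 h at room temperature. Activity is the 460/530 nm emission ratio (405 nm excitation), fitted in gain-of-signal direction versus DMSO.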

Results filed as inconclusive are left out. The source made the active and inactive calls. How the source made its calls, unless noted: active means hit-call score of the fitted dose curve at least 0.9, where 1 is the maximum; inactive means score below 0.9.

Cellular tumor antigen p53 (Homo sapiens), sequence (P04637 whole entry, looked up): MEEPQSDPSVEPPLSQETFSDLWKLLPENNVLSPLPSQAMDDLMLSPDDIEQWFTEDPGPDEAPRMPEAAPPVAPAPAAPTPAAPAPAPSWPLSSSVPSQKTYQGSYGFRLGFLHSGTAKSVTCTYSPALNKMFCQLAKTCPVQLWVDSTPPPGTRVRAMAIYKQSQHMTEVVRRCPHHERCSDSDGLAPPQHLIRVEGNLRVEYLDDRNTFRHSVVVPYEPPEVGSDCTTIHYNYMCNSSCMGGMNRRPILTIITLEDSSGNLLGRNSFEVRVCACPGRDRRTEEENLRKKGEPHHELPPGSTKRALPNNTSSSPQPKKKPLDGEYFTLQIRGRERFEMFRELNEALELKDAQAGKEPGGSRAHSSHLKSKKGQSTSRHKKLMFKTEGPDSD
Signal transducer and activator of transcription 3 (Homo sapiens), sequence (P40763 whole entry, looked up): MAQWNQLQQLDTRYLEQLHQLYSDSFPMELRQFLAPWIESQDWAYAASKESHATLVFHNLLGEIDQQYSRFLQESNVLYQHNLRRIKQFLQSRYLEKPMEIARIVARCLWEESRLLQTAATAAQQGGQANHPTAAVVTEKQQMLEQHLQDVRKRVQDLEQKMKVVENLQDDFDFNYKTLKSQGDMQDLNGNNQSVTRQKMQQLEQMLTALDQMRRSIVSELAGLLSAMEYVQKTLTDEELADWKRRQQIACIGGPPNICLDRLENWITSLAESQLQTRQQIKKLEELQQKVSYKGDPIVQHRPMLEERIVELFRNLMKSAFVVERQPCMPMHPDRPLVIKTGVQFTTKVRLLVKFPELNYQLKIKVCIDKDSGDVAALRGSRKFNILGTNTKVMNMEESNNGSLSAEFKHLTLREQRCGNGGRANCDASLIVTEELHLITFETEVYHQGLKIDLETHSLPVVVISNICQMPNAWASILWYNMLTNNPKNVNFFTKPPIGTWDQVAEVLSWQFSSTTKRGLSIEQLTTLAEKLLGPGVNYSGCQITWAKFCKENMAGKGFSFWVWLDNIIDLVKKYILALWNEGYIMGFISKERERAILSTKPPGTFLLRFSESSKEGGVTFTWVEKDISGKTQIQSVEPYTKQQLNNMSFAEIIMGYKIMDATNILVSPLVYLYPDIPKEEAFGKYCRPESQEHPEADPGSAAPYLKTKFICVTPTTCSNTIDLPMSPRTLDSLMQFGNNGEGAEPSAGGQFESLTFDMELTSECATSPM

`CCCCCCCCCCCC`: in [1], the half-maximal activity concentration (AC50) (in general, the midpoint of the concentration-response curve, whichever way the signal moves) was 89.9 µM (active).

For the compound `CCCCCCCCCCCCCCC`, the outcome in test [2], in [3], in test [4], in [5], in test [6] and in test [7] was inactive. The call in test [8], in test [9], in test [11], in [12], in test [13] and in test [1] was inactive. The half-maximal activity concentration (AC50) in [10] is 19.8 µM (active).

Regarding `CN(C)CCOC(c1ccccc1)c1ccccc1`, the compound was classed as inactive in [2], in test [3], in [4], in test [5], in test [6] and in test [7]. In addition, the result in test [8], in test [10], in test [11], in test [12], in test [13] and in test [1] was inactive. The compound was called inactive in test [14] and in test [15]. Also, the AC50 in [9] was 58.4 µM (active).

`CS(=O)(=O)c1ccc([C@@H](CC2CCCC2)C(=O)Nc2cnccn2)cc1Cl`: the compound was called inactive in test [2], in [5], in [7], in [8] and in test [12]. The AC50 was 84 µM (active) in test [3]; 94.3 µM (active) in test [4]; 74.1 µM (active) in test [6]; 63.5 µM (active) in test [9]; 61.3 µM (active) in test [16]; 12.2 µM (active) in [10]. Besides, the AC50 in [11] was 89.2 µM (active).

For the compound `OCCN1CN(CCO)CN(CCO)C1`, the compound was called inactive in [1].

As for `CCC(C)c1ccccc1O` (stereo unspecified), the outcome in [2], in test [3], in [4], in test [5], in test [6] and in test [7] was inactive. The compound was classed as inactive in [8], in test [9], in test [10], in test [11], in test [12] and in test [13]. Also, the outcome in test [1] was inactive.

Regarding `Cn1sccc1=O`, in test [1], the outcome was inactive.

Regarding `O=C(CCCN1CCC(O)(c2ccc(Cl)cc2)CC1)c1ccc(F)cc1`, the compound was called inactive in test [2], in test [7], in test [9], in test [12], in test [1] and in [17]. The result in test [18], in test [14], in [19], in test [15] and in test [20] was inactive. Further, the concentration at half-maximal activity (AC50) in test [3] was 82.6 µM (active); in test [4], 95.2 µM (active); in test [5], 79.2 µM (active); in test [6] it was 73.6 µM (active); in test [8], 82.1 µM (active); in test [16] it was 79.1 µM (active). Besides, the AC50 in test [10] is 79.3 µM (active); in [11], 76.1 µM (active); in test [13], 73.6 µM (active).

The values above are taken from PubChem BioAssay (EPA / NIEHS).
